Our source for the growth values is PubChem BioAssay (NCI).

The structures appear in SMILES notation. This is part of a sample that, as a whole, favours compounds with a hit. Of some 83,000 tested, about 20% had one in any assay.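 For each line, cells grew in 96-well plates with the test compound present at a single concentration for 48 hours.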 Values without a mark were called inactive. Activity calls are given as the source filed them. How the source made its calls: active means growth percent below 10; inactive means the rest.

Common to all, as to experiment: NCI-60 one-dose screen, 48 h (100 = growth as untreated, 0 = no growth, -100 = all killed)
Conditions in all cases: 10 µM unless noted

Assay [1] has as its system SR leukemia.
For assay [2], the system named is RPMI-8226 leukemia.
Assay [3] has as its system OVCAR-8 ovarian.
Assay [4] has as its system OVCAR-5 ovarian.
The test system of assay [5] is OVCAR-4 ovarian.
The subject of assay [6] is SK-OV-3 ovarian.
The test system of assay [7] is IGROV1 ovarian.
The subject of assay [8] is OVCAR-3 ovarian.
Assay [9] has as its system NCI/ADR-RES ovarian.
Assay [10] deals with T-47D breast.
Assay [11] deals with BT-549 breast.
For assay [12], the system named is MDA-MB-435 melanoma.
Assay [13] relates to MCF7 breast.
The test system of assay [14] is HCT-116 colon.
Assay [15] has as its system HCC-2998 colon.
Assay [16] concerns KM12 colon.
Assay [17] has as its system SW-620 colon.
Assay [18] relates to MDA-MB-468 breast.

For the compound `N/C(=N\c1nc2ccccc2s1)NC(=O)NCCCCCCO`, the growth was 32.4% in [1]; 46% in [2]; 50.7% in assay [3]; 74.5% in assay [4]; 17.8% in assay [5]; 59.1% in [6]. Moreover, the growth in assay [7] is 61.5%; in assay [8], 61.8%; in [9], 24.3%; in assay [10], 9.9% (active); in [11] it was 21.4%; in assay [12], 41.2%. The growth was 30% in assay [13], 36.9% in assay [14], 82% in assay [15] and 55.1% in assay [16].
Take `CC1(C)CC[C@]2(C(=O)O)CC[C@]3(C)C(=CCC4[C@@]5(C)C[C@@H](O)[C@@H]6OC(c7cccc(Br)c7)OC[C@@]6(C)C5CC[C@]43C)C2C1` (stereo partly drawn): the growth in assay [1] is 30.6%; in assay [2] it was 18.9%; in assay [3], 40%; in assay [4], 67.5%; in [5], 52.4%; in assay [6] it was 101%. For the same compound, the growth in assay [7] is 66.7%; in assay [8], 34.9%; in [9] it was 40.6%; in [10], 39.4%; in assay [11], 44.4%; in assay [12] it was 61.2%. Also, the growth is 25% in assay [17]; 18.6% in assay [13]; 10.8% in assay [14]; 34.8% in assay [15]; 20.8% in assay [16]; 23.6% in [18].
In the case of `COc1cc(-c2ccc(/C=N/NC(=O)c3[nH]c4ccc(Br)cc4c3-c3ccccc3)o2)cc(OC)c1OC`, the growth is 78% in [1]; 63.2% in assay [2]; 67.2% in assay [3]; 99.6% in assay [4]; 92.3% in [5]; 92.6% in assay [6]. In addition, the growth in assay [7] is 95.1%; in assay [8], 95.6%; in assay [9], 59%; in assay [10] it was 85.7%; in assay [11] it was 95.4%; in assay [12], 90.3%. For the same compound, the growth in assay [13] was 70%; in assay [14] it was 76.7%; in assay [15], 110%; in assay [16], 82.3%; in assay [18], 88.6%.
Regarding `O=C(Cn1c(/C=C/c2ccccc2)nc2ccccc2c1=O)Nc1ccccc1`, the growth in assay [1] was 80.3%; in assay [2], 90.2%; in assay [3], 44.4%; in assay [4] it was 96.1%; in [5], -0.268% (active); in [6], 61.4%. Further, the growth in assay [7] is 107%; in [8], 78.3%; in assay [9] it was 57.9%; in [10] it was -11.3% (active); in [11] it was 91.3%; in assay [12], 105%. Further, the growth in [17] is 75.9%; in assay [14] it was 44.6%; in assay [15] it was 95.2%; in assay [16], 101%; in assay [18], 61.8%.
Consider `O=C(N/N=C/c1ccc(-c2ccc(O)cc2)o1)c1[nH]c2ccc(Br)cc2c1-c1ccccc1`, for which the growth is -9.54% (active) in [1]; -9.92% (active) in assay [2]; -33.5% (active) in assay [3]; 1.22% (active) in assay [4]; 24.4% in [5]; 19.6% in assay [6]. In addition, the growth in assay [7] was -17.3% (active); in assay [8], -41.1% (active); in assay [9], -12.1% (active); in assay [10] it was 19%; in [11], -13.3% (active); in [12], -14.7% (active). For the same compound, the growth in assay [13] is -3.44% (active); in [14], 4.35% (active); in [15], -23.6% (active); in assay [16], 2.17% (active); in assay [18] it was -16.6% (active).
On to `O=C(NNc1ccccc1)n1c(=O)c2ccccc2c(=O)n1-c1ccccc1`, for which the growth in assay [1] was 80.8%; in [2] it was 102%; in assay [3], 96.7%; in assay [4] it was 96.1%; in assay [5] it was 97.6%; in [6], 85.5%. Moreover, the growth was 96.4% in assay [7]; 104% in assay [8]; 98.3% in [9]; 87.9% in [10]; 90% in assay [11]; 97.8% in assay [12]. Further, the growth in assay [13] was 88.3%; in assay [14], 79.2%; in assay [15], 108%; in assay [16], 93.3%; in [18], 99%.
With `COc1c(F)ccc(C(=O)Nc2ccc3nc(NC(=O)C4CCCN(S(=O)(=O)c5cccc(C(F)(F)F)c5)C4)sc3c2)c1F` (stereo not drawn), the growth in [1] is 38.4%; in [2], 54.4%; in [3], 94.5%; in assay [4], 101%; in assay [5] it was 74.3%; in assay [6] it was 102%. In addition, the growth in [7] was 77.5%; in [8], 88.1%; in assay [9] it was 84.3%; in assay [10], 48.4%; in assay [11], 54.3%; in assay [12] it was 87.1%. Further, the growth in assay [17] was 99.9%; in assay [14], 60.7%; in assay [15], 107%; in assay [16] it was 80%; in assay [18] it was 101%.
On to `CC1=C(C(=O)c2ccccc2)C(c2cccc(Cl)c2Cl)n2c(nc3ccccc32)N1` (stereo not drawn), for which the growth was 39.2% in assay [1]; 86% in [2]; 26.3% in assay [3]; 60.3% in assay [4]; 65.2% in assay [5]; 33.7% in [6]. For the same compound, the growth in assay [7] is 77.7%; in assay [8] it was 35.5%; in [9], 19.1%; in assay [10], 76.6%; in [11], 52.4%; in [12] it was 72.1%. For the same compound, the growth in assay [13] was 26.7%; in [14] it was 50.1%; in [15] it was 88%; in assay [16] it was 92%; in [18] it was -38.3% (active).
For the compound `COc1ccc2cc([C@H](C)C(=O)N/N=C/c3ccc(Br)cc3)ccc2c1`, the growth in [1] is 87.3%; in [2] it was 105%; in [3] it was 105%; in [4] it was 100%; in [5], 100%; in [6] it was 97.7%. In addition, the growth is 102% in [7]; 114% in assay [8]; 98.2% in assay [9]; 90.3% in assay [10]; 104% in assay [11]; 103% in assay [12]. Also, the growth was 90.7% in [13]; 103% in assay [14]; 107% in assay [15]; 105% in assay [16]; 100% in assay [18].
